Measurements published in PubChem BioAssay (NCATS).
The source made the active and inactive calls. Calls come from the whole dose curve; as a rule, active = well fitted curve in the direction sought with a large enough effect; inconclusive = small, poorly fitted or top-dose-only effect, or another doubt; inactive = no such curve, though single readings can be large or run the other way.

What follows are compounds tested against Thyrotropin receptor (Homo sapiens) (UniProt P16473) (assay: qHTS Assay for Antagonists of the Thyroid Stimulating Hormone Receptor (AID 488980; note: 0% is about no effect)). Details: TSHR-expressing cells, cAMP antagonist read-out; series mostly up to 57.5 µM; activity, negative = inhibition: at the top concentration.
Thyrotropin receptor (Homo sapiens), sequence (P16473 whole entry, looked up): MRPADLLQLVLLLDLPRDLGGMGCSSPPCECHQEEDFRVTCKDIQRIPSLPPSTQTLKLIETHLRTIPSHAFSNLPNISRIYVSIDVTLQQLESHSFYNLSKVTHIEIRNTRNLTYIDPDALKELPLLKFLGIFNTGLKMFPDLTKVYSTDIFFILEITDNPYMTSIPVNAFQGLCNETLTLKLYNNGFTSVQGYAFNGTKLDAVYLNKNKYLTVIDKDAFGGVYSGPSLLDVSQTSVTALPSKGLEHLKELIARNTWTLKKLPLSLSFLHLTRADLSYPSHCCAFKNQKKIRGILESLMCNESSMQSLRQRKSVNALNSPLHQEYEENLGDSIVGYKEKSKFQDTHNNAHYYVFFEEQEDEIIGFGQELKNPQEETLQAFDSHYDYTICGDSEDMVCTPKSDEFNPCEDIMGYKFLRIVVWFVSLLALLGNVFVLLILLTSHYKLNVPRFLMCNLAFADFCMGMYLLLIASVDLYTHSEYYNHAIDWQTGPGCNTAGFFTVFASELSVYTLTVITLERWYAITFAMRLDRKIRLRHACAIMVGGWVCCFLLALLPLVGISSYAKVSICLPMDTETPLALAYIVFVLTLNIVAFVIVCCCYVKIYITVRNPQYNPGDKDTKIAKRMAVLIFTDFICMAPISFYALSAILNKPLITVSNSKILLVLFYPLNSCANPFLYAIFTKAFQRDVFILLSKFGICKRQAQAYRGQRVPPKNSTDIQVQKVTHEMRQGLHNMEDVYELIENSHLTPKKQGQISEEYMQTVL
Text: TSH is an alpha/beta heterodimeric glycoprotein hormone secreted from the anterior pituitary gland which belongs to the glycoprotein hormone family. The actions of TSH are mediated by a seven-transmembrane receptor, which upon TSH binding couples preferentially to the G-alpha (s) protein (Gs), resulting in activation of adenylate cyclase and increase in cyclic adenosine 3', 5' monophosphate (cAMP). The TSH receptor (THSR) is mainly expressed in thyroid follicular cells and regulates their growth and function. This cell based assay was conducted on a TSHR transfected HEK 293 cell line, measuring cAMP stimulation using antibody-based Homogeneous Time Resolved Fluorescence (HTRF).
Our goal is to identify small molecules that will inhibit (antagonize) the thyroid-stimulating hormone receptor (TSHR), a member of the 7 transmembrane-spanning receptor (7TMR) family of cell surface receptors. TSHR-mediated hyperthyroidism is important in thyroid pathology. The development of small molecule antagonists of TSHR may lead to therapeutic approaches for TSHR-mediated hyperthyroidism caused by constitutively activating mutations or stimulating auto-antibodies associated with Graves' disease. Graves' disease is the leading cause of hyperthyroidism and is caused by autoantibodies that stimulate TSHR (TsAbs) causing thyroid growth and unregulated overproduction of thyroid hormones and existing treatments have liabilities (agranulocytosis). In addition, TSHRs are known to be expressed in multiple extrathyroidal tissues including bone, brain, kidney, testis, fat and cells of the immune system but the role of the TSHR in these tissues is not clear. Therefore, TSHR antagonists/inverse agonists could be used as probes of extrathyroidal TSHR function. Finally, TSHR inverse agonists, which are a subclass of antagonists that inhibit agonist-independent (or basal or constitutive) TSHR signaling, could be used to inhibit TSH-independent signaling in patients with recurrent or metastatic thyroid cancer who are receiving thyroid hormone to suppress TSH.
An anti cAMP antibody contains a fluorescent cryptate tag (excitation 337 nm; emission 620 nm) and the acceptor is cAMP-d2 (excitation 620 nm; emission 665 nm). When antibody and cAMP-d2 interact and are excited by a 337 nm light, a FRET occurs resulting in emission at 665 nm. The assay is competition between cAMP-d2 and cAMP (from the cell lysate). The homogeneous protocol allows for one step dispense after stimulation that is automation friendly.
Step, Parameter, Value, Description
1, Cells, 3 uL, 2000 TSHR freshly harvested cells/well 1536 TC treated White solid bottom plate (Cells resuspended in 10 mM HEPES buffered HBSS and 70 uM RO 20-1724)
2, Compound, 23 nL, Libraries and controls
3, Compound, 1 uL, EC80 TSH (4 nM final)
5, Reagent, 2 uL, cAMP antibody diluted 1:20 in lysis buffer
6, Time, 30 minutes, Room temperature
7, Detector, HTRF settings, Viewlux

Structure (SMILES)	activity, negative = inhibition	outcome
NC(=O)OCC(COC(N)=O)c1ccccc1	-0.631% (inactive)	
CC(CCc1ccc(O)cc1)NCCc1ccc(O)c(O)c1 (stereo not given)	0.0078% (inactive)	
N[C@@H](Cc1c[nH]c2ccc(O)cc12)C(=O)O	-1.32% (inactive)	
COc1ccccc1OCC(O)CN1CCN(CC(=O)Nc2c(C)cccc2C)CC1 (stereo not given)	0.251% (inactive)	
Cc1ccc(C(=O)Nc2ccc(S(=O)(=O)O)c3cc(S(=O)(=O)O)cc(S(=O)(=O)O)c23)cc1NC(=O)c1cccc(NC(=O)Nc2cccc(C(=O)Nc3cc(C(=O)Nc4ccc(S(=O)(=O)O)c5cc(S(=O)(=O)O)cc(S(=O)(=O)O)c45)ccc3C)c2)c1	-0.196% (inactive)	
COc1cc2c(c(OC)c1OC)-c1ccc(OC)c(=O)cc1[C@@H](NC(C)=O)CC2	-0.893% (inactive)	
CN(C)CCOC(c1ccccc1)c1ccccc1	-1.69% (inactive)	
CN1CCN(CCCN2c3ccccc3Sc3ccc(Cl)cc32)CC1	-0.0935% (inactive)	
O=C(Nc1ccc([N+](=O)[O-])cc1Cl)c1cc(Cl)ccc1O	-1.22% (inactive)	
Nc1nc2c(ncn2COC(CO)CO)c(=O)[nH]1	-0.18% (inactive)	
Nc1nnc(-c2cccc(Cl)c2Cl)c(N)n1	-1.45% (inactive)	
NC(=O)NO	-1.93% (inactive)	
CN(Cc1cnc2nc(N)nc(N)c2n1)c1ccc(C(=O)N[C@@H](CCC(=O)O)C(=O)O)cc1	-2.21% (inactive)	
O=C(c1ccc(F)cc1)C1CCN(CCn2c(=O)[nH]c3ccccc3c2=O)CC1	0.0341% (inactive)	
COc1ccc(C2CNC(=O)C2)cc1OC1CCCC1 (stereo not given)	-0.0078% (inactive)	
NCCS(=O)(=O)O	0.0157% (inactive)	
CN(C)CCC=C1c2ccccc2C=Cc2ccccc21	-0.851% (inactive)	
Nc1c2c(nc3ccccc13)CCCC2	-0.376% (inactive)	
CN1CCC(=C2c3ccccc3C=Cc3ccccc32)CC1	0.211% (inactive)	
Clc1ccccc1C(c1ccccc1)(c1ccccc1)n1ccnc1	-0.354% (inactive)	

Structure (SMILES)	activity, negative = inhibition	outcome
O=c1c(-c2ccc(O)cc2)coc2cc(O)cc(O)c12	-0.0157% (inactive)	
CCOC(=O)c1ncn2c1CN(C)C(=O)c1cc(F)ccc1-2	-0.311% (inactive)	
NCCCCCC(=O)O	-1.36% (inactive)	
COc1ccc(CCN(C)CCCC(C#N)(c2ccc(OC)c(OC)c2)C(C)C)cc1OC (stereo not given)	-1.69% (inactive)	
CNCCCC12CCC(c3ccccc31)c1ccccc12	-0.341% (inactive)	
COc1ccc2c(c1)c(CC(=O)O)c(C)n2C(=O)c1ccc(Cl)cc1	-1.13% (inactive)	
CC(C)Cc1ccc(C(C)C(=O)O)cc1 (stereo not given)	0.977% (inactive)	
Cc1cc(C(C)(C)C)c(O)c(C)c1CC1=NCCN1	-0.608% (inactive)	
Cc1cc(C(C)(C)C)cc(C)c1CC1=NCCN1	-0.744% (inactive)	
CC1COc2c(N3CCN(C)CC3)c(F)cc3c(=O)c(C(=O)O)cn1c23 (stereo not given)	-0.297% (inactive)	
COc1cc2nc(N3CCN(C(=O)C4COc5ccccc5O4)CC3)nc(N)c2cc1OC (stereo not given)	-1.7% (inactive)	
CC(C)NCC(O)c1ccc(O)c(O)c1 (stereo not given)		inactive
CS(=O)(=O)Nc1ccc([N+](=O)[O-])cc1Oc1ccccc1	-0.485% (inactive)	
COc1ccc2[nH]cc(CCNC(C)=O)c2c1	-1.95% (inactive)	
CN1CCN(C2=Nc3cc(Cl)ccc3Nc3ccccc32)CC1	-1.68% (inactive)	
NS(=O)(=O)c1cc2c(cc1Cl)NCNS2(=O)=O	-0.0783% (inactive)	
Cc1cnc(C(=O)NCCc2ccc(S(=O)(=O)NC(=O)NC3CCCCC3)cc2)cn1	-0.253% (inactive)	
Fc1ccc([C@@H]2CCNC[C@H]2COc2ccc3c(c2)OCO3)cc1	-0.148% (inactive)	
Cc1ccccc1N1C(=O)c2cc(S(N)(=O)=O)c(Cl)cc2NC1C (stereo not given)	-1.24% (inactive)	
COC(=O)Nc1nc2ccc(C(=O)c3cccs3)cc2[nH]1	-0.164% (inactive)	
